What all share (assay): NCI-60 one-dose screen, 48 h (100 = growth as untreated, 0 = no growth, -100 = all killed)
For one assay, the system named is A549/ATCC NSCLC. As to conditions: 10 µM unless noted.
For another assay, the system named is COLO 205 colon. Particulars: 10 µM.
In the next assay the test system is MALME-3M melanoma. As to conditions: 10 µM unless noted.
Another assay has as its system RXF 393 renal. As to conditions: 10 µM unless noted.
The test system of a further assay is UACC-257 melanoma. Particulars: 10 µM unless noted.
The test system of another assay is HT29 colon. As to conditions: 10 µM unless noted.
The subject of the next assay is U251 CNS. As to conditions: 10 µM unless noted.
In a further assay the test system is SK-MEL-2 melanoma. As to conditions: 10 µM unless noted.
For the next assay, the system named is SN12C renal. Particulars: 10 µM unless noted.
Another assay relates to UO-31 renal. As to conditions: 10 µM unless noted.
In a further assay the test system is A498 renal. Particulars: 10 µM unless noted.
Another assay relates to HL-60(TB) leukemia. As to conditions: 10 µM unless noted.
The next assay has as its system OVCAR-8 ovarian. Particulars: 10 µM unless noted.
In a further assay the test system is OVCAR-4 ovarian. As to conditions: 10 µM unless noted.
For the next assay, the system named is SK-OV-3 ovarian. As to conditions: 10 µM unless noted.
Another assay relates to HS 578T breast. Particulars: 10 µM unless noted.
Another assay has as its system T-47D breast. Particulars: 10 µM unless noted.
In a further assay the test system is MDA-MB-435 melanoma. Particulars: 10 µM unless noted.
For another assay, the system named is CAKI-1 renal. Particulars: 10 µM unless noted.
The test system of another assay is BT-549 breast. Particulars: 10 µM.

The panel holds about 83,000 compounds, 20% with a hit somewhere; the sample as a whole holds those more often.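 The test compound was applied at a single concentration to cells in 96-well plates for 48 hours, and percent growth was recorded.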 Unmarked numbers belong to inactive results. Active and inactive are the calls of the source. Rule for the calls: active = growth percent below 10; inactive = the rest.

Take `CN(Cc1cccnc1)N=O`: the growth was 94.5% in the assay with A549/ATCC NSCLC; 105% in the assay with COLO 205 colon; 96.6% in the assay on MALME-3M melanoma; 104% with RXF 393 renal; 95.7% in the assay on UACC-257 melanoma; 102% in the assay with HT29 colon. In addition, the growth in the assay with U251 CNS was 97.1%; in the assay on SK-MEL-2 melanoma, 89%; with SN12C renal, 102%; in the assay with UO-31 renal it was 84.7%; with A498 renal it was 104%; with HL-60(TB) leukemia, 97.6%. Further, the growth in the assay on OVCAR-8 ovarian is 98.6%; in the assay on OVCAR-4 ovarian it was 102%; with SK-OV-3 ovarian it was 99.4%; in the assay with HS 578T breast it was 89%; in the assay on T-47D breast, 90.7%; in the assay on MDA-MB-435 melanoma, 103%.
`Cc1ccc2oc(=O)c3c(c2c1)OC(N)=C(C#N)C3c1ccco1` (stereo unspecified): the growth is 97% in the assay with A549/ATCC NSCLC; 99% in the assay on MALME-3M melanoma; 96.6% with UACC-257 melanoma; 108% with HT29 colon; 109% with U251 CNS; 112% in the assay on SK-MEL-2 melanoma. For the same compound, the growth with SN12C renal is 101%; in the assay on UO-31 renal, 77.7%; with CAKI-1 renal it was 91.3%; with A498 renal it was 105%; with HL-60(TB) leukemia, 113%; in the assay on OVCAR-8 ovarian, 101%. Further, the growth is 114% with OVCAR-4 ovarian, 93.5% in the assay on HS 578T breast, 98.8% in the assay with BT-549 breast and 105% in the assay on MDA-MB-435 melanoma.
Take `C[C@]12CC[C@@H]3c4ccc(OC(=O)Cc5ccc(N(CCCl)CCCl)cc5)cc4CC[C@H]3[C@@H]1CC[C@@H]2OC(=O)Cc1ccc(N(CCCl)CCCl)cc1`: the growth in the assay with COLO 205 colon was 104%; with MALME-3M melanoma, 113%; in the assay on HT29 colon it was 117%; with U251 CNS, 107%; in the assay with SK-MEL-2 melanoma, -3.92% (active); with SN12C renal, 92.3%. Also, the growth was 82.7% in the assay with UO-31 renal; 101% in the assay with CAKI-1 renal; 121% with A498 renal; 108% in the assay on HL-60(TB) leukemia; 111% in the assay on OVCAR-4 ovarian; 126% in the assay on SK-OV-3 ovarian. In addition, the growth in the assay on HS 578T breast was 120%; with T-47D breast, 121%; in the assay on MDA-MB-435 melanoma, 112%.
As for `CC(=O)O[C@H]1CCC2(C)C(=CCC3C2CCC2(C)/C(=N/OC(=O)c4ccc(N(CCCl)CCCl)cc4)CCC32)C1` (stereo partly specified), the growth was 2.05% (active) with A549/ATCC NSCLC; 69.7% with COLO 205 colon; 92.2% in the assay with MALME-3M melanoma; 44.1% in the assay with RXF 393 renal; 97.2% in the assay on UACC-257 melanoma; 32.6% in the assay with HT29 colon. Moreover, the growth in the assay with U251 CNS is -27.2% (active); in the assay on SK-MEL-2 melanoma it was 99.2%; in the assay with SN12C renal it was 47.3%; in the assay with UO-31 renal, -11.9% (active); in the assay with CAKI-1 renal, 50.2%; in the assay with A498 renal it was 57%. Further, the growth with HL-60(TB) leukemia was 17.5%; with OVCAR-8 ovarian, 56.4%; with SK-OV-3 ovarian, 102%; with HS 578T breast, 27%; in the assay on T-47D breast, 17.7%; in the assay on BT-549 breast it was 51.4%. Also, the growth with MDA-MB-435 melanoma was 47.1%.
With `CC12CCC3C(CC=C4CC(O)CCC43C)C1C/C(=C\N1CCOCC1)C2=O` (stereo unspecified), the growth in the assay on COLO 205 colon was 116%; in the assay with MALME-3M melanoma, 110%; in the assay on RXF 393 renal it was 110%; in the assay with UACC-257 melanoma it was 101%; in the assay with HT29 colon it was 105%; with U251 CNS, 100%. Further, the growth was 106% with SK-MEL-2 melanoma; 102% with SN12C renal; 79.2% with UO-31 renal; 91% in the assay with CAKI-1 renal; 129% in the assay on HL-60(TB) leukemia; 100% with OVCAR-8 ovarian. Also, the growth with OVCAR-4 ovarian was 94.4%; in the assay with SK-OV-3 ovarian it was 111%; with HS 578T breast, 114%; in the assay with T-47D breast, 96%; in the assay on BT-549 breast it was 93.1%; with MDA-MB-435 melanoma, 107%.
As for `CC1CC=CCC12C(=O)NC(=S)NC2=O` (stereo unspecified), the growth was 91.2% in the assay with A549/ATCC NSCLC; 122% in the assay with COLO 205 colon; 105% with MALME-3M melanoma; 106% in the assay with RXF 393 renal; 114% in the assay on UACC-257 melanoma; 107% with HT29 colon. For the same compound, the growth in the assay with U251 CNS is 94.9%; in the assay with SK-MEL-2 melanoma it was 131%; with SN12C renal, 99.8%; with UO-31 renal, 92.9%; with CAKI-1 renal, 96.6%; in the assay with A498 renal, 72.9%. Moreover, the growth was 136% in the assay with HL-60(TB) leukemia; 104% in the assay with OVCAR-8 ovarian; 105% in the assay with OVCAR-4 ovarian; 104% in the assay on SK-OV-3 ovarian; 102% in the assay with HS 578T breast; 98.2% in the assay on T-47D breast. Further, the growth with BT-549 breast is 110%; in the assay with MDA-MB-435 melanoma it was 106%.
`CCOc1ccc(C(O)CN(C)Cc2ccccc2)cc1Cl` (stereo unspecified): the growth in the assay on A549/ATCC NSCLC is 102%; in the assay on COLO 205 colon, 105%; in the assay with MALME-3M melanoma, 104%; with RXF 393 renal, 90.5%; with UACC-257 melanoma it was 108%; with HT29 colon, 98%. In addition, the growth in the assay on U251 CNS is 97.4%; with SK-MEL-2 melanoma, 102%; in the assay with SN12C renal, 102%; with UO-31 renal, 85.5%; in the assay with CAKI-1 renal, 93.3%; in the assay with A498 renal, 90.5%. Besides, the growth with HL-60(TB) leukemia is 103%; with OVCAR-8 ovarian, 105%; with OVCAR-4 ovarian, 103%; in the assay on SK-OV-3 ovarian, 109%; in the assay with HS 578T breast, 101%; in the assay with T-47D breast it was 97.1%. Also, the growth was 106% with BT-549 breast and 103% with MDA-MB-435 melanoma.
`C[CH2][Pb]([CH2]C)([CH2]C)[O]C(=O)COC`: the growth is -7.82% (active) in the assay on COLO 205 colon; 10.6% in the assay with MALME-3M melanoma; -8.73% (active) with RXF 393 renal; 0.481% (active) in the assay with HT29 colon; -12.1% (active) in the assay on U251 CNS; -38.7% (active) with SK-MEL-2 melanoma. The growth is 2.97% (active) in the assay with SN12C renal; -9.22% (active) in the assay on UO-31 renal; -10.3% (active) with CAKI-1 renal; -3.55% (active) in the assay on A498 renal; -50% (active) in the assay with HL-60(TB) leukemia; 3.57% (active) with OVCAR-8 ovarian. The growth with OVCAR-4 ovarian is 9.63% (active); with SK-OV-3 ovarian it was -3.94% (active); in the assay on HS 578T breast, -2.8% (active); with T-47D breast it was 17.2%; in the assay on BT-549 breast, -18.8% (active); in the assay with MDA-MB-435 melanoma, -12.3% (active).
As to `C[CH2][Pb]([CH2]C)([CH2]C)[O]C(=O)COc1ccccc1`, the growth with COLO 205 colon is 1.67% (active); in the assay with MALME-3M melanoma, 21.8%; with RXF 393 renal, 7.08% (active); in the assay on HT29 colon, 4.3% (active); in the assay with U251 CNS, -1.93% (active); with SK-MEL-2 melanoma, -0.355% (active). In addition, the growth with UO-31 renal was -6.3% (active); with CAKI-1 renal it was -5.81% (active); in the assay on A498 renal, -2.32% (active); with HL-60(TB) leukemia it was -48.1% (active); in the assay on OVCAR-8 ovarian, 9.05% (active); in the assay on OVCAR-4 ovarian, 14.8%. In addition, the growth was 4.72% (active) in the assay on SK-OV-3 ovarian; 4.72% (active) with HS 578T breast; 17.2% in the assay on T-47D breast; -11.4% (active) in the assay with BT-549 breast; -31.9% (active) in the assay on MDA-MB-435 melanoma.

The record behind these values is PubChem BioAssay (NCI).
